Laboratory results as given in PMC5540273 (PLoS ONE, 2017).

What was measured:
Settings in all cases: concentration: 1 μM, replicates: in singlicate; n = 1
TRKC = tested on: T1, TRKC
T1 construct: gene NTRK3

TRPM6 = tested on: TRPM6
TSSK1B = tested on: TSSK1B
TSSK3 = tested on: TSSK3
TTK = tested on: TTK
TXK = tested on: TXK
[1] = tested on: TYK2(JH1domain-catalytic)
[2] = tested on: TYK2(JH2domain-pseudokinase)
TYRO3 = tested on: TYRO3
ULK1 = tested on: ULK1
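Also: KINOMEscan kinase panel screen.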

Structure (SMILES) | %Inh (TRKC) [%] | %Inh (TRPM6) [%] | %Inh (TSSK1B) [%] | %Inh (TSSK3) [%] | %Inh (TTK) [%] | %Inh (TXK) [%] | %Inh [1] [%] | %Inh [2] [%] | %Inh (TYRO3) [%] | %Inh (ULK1) [%]
CC(C)(C)OC(=O)NC1CCCN(c2cc(-c3ccc4c(N)n[nH]c4c3)nc(N)n2)C1 (stereo not shown) [GSK2286096] | 0 | 39 | 0 | 96.5 | 0 | 0 | 66 | 0 | 0 | 1
Cc1ccc(C)c(NC(=O)NCCNc2ccnc(Nc3ccc(F)cc3)n2)c1 [GSK1379878] | 15 | 0 | 0 | 22 | 0 | 3 | 26 | 6 | 0 | 0
COc1ccc(Nc2nccc(N3CCC(NC(=O)c4cccc(NC(C)=O)c4)C3)n2)cc1 (stereo not shown) [GSK1379732] | 43 | 0 | 14 | 11 | 8 | 5 | 36 | 30 | 0 | 0
O=c1cc(N2CCOCC2)nc2n(Cc3cccc(Cl)c3)ccn12 [GSK2296823] | 0 | 11 | 0 | 3 | 9 | 18 | 14 | 7 | 9 | 16
Cc1cccc(-c2nc(Nc3ccc4[nH]nnc4c3)c3ccccc3n2)n1 [GW867587] | 0 | 0 | 0 | 0 | 0 | 0 | 0 | 42 | 0 | 0
Nc1n[nH]c2nnc(-c3ccccc3)cc12 [SB-517389] | 0 | 35 | 9 | 100 | 0 | 25 | 36 | 79 | 0 | 20
CC(=O)Nc1n[nH]c2ncc(-c3ccccc3)cc12 [SB-548492] | 51 | 0 | 0 | 0 | 43 | 9 | 12 | 81 | 0 | 3
Oc1ccc2ncnc(Nc3ccc(OCc4ccccc4)cc3)c2c1 [GI262866] | 0 | 0 | 0 | 18 | 13 | 37 | 19 | 0 | 0 | 14
CCCc1ccc(S(=O)(=O)NC2CCN(c3ccnc(Nc4ccc(OC)cc4)n3)C2)cc1 (stereo not shown) [GSK1379737] | 36 | 0 | 0 | 5 | 0 | 6 | 53 | 46 | 0 | 99.6
Cc1ccc(O)cc1Nc1cc(C(F)(F)F)nc2ccc(-c3ccncc3)cc12 [GW630823] | 0 | 0 | 0 | 0 | 3 | 10 | 0 | 0 | 36 | 0
CN1c2ccc(-c3ccc(C(=O)NCCO)cc3)cc2-c2[nH]ncc2S1(=O)=O | 0 | 2 | 0 | 0 | 10 | 0 | 51 | 89 | 25 | 0
O=C(Nc1ccccc1F)NC1CCN(c2ccnc(Nc3ccc(F)cc3)n2)C1 (stereo not shown) [GSK1379722] | 22 | 0 | 12 | 31 | 7 | 16 | 23 | 20 | 0 | 0
OCCOCCn1ccc2ncnc(Nc3ccc(Oc4cccc(Cl)c4)c(Cl)c3)c21 | 0 | 0 | 0 | 0 | 0 | 0 | 0 | 0 | 0 | 0
Clc1cccc(-c2nc(Nc3ccncc3)c3ccccc3n2)c1 [GW873004] | 0 | 0 | 19 | 0 | 0 | 1 | 0 | 13 | 58 | 0
Cc1cc(N2CCC(NS(=O)(=O)c3ccc(F)cc3)CC2)nc(Nc2cccc(C#N)c2)n1.O=C(O)C(F)(F)F [GSK1653537] | 0 | 0 | 27 | 8 | 1 | 0 | 0 | 2 | 0 | 0
Clc1cc(Nc2ncnc3cc[nH]c23)ccc1OCc1ccccn1 | 0 | 0 | 44 | 0 | 19 | 11 | 8 | 28 | 0 | 9
O=C(CCO)NCCn1ccc2ncnc(Nc3ccc(Oc4cccc(C(F)(F)F)c4)c(Cl)c3)c21 | 0 | 0 | 0 | 2 | 0 | 0 | 0 | 0 | 0 | 0

Structure (SMILES) | %Inh (TRKC) [%] | %Inh (TRPM6) [%] | %Inh (TSSK1B) [%] | %Inh (TSSK3) [%] | %Inh (TTK) [%] | %Inh (TXK) [%] | %Inh [1] [%] | %Inh [2] [%] | %Inh (TYRO3) [%] | %Inh (ULK1) [%]
Fc1cccc(COc2ccc(Nc3ncnc4cc[nH]c34)cc2Cl)c1 | 0 | 0 | 0 | 0 | 4 | 0 | 19 | 28 | 19 | 24
Fc1cccc(COc2ccc(Nc3ncnc4nn5ccccc5c34)cc2Cl)c1 [GW689066] | 28 | 0 | 0 | 17 | 10 | 3 | 29 | 24 | 0 | 1
COC(=O)c1c(-c2ccccc2)c2cc(Cl)ccc2c(=O)n1Cc1ccc(S(C)(=O)=O)cc1 | 17 | 0 | 0 | 0 | 7 | 0 | 0 | 2 | 0 | 0
COc1ccc(NC(=O)c2ccc(-c3cc(-c4nnc(C)o4)ccc3C)cc2)cc1 [GW595885] | 20 | 0 | 12 | 44 | 11 | 0 | 12 | 22 | 3 | 6
Fc1ccc(Nc2nccc(-c3c(-c4ccc(Cl)cc4)nn4ncccc34)n2)cc1F [GW829058] | 35 | 20 | 0 | 33 | 8 | 19 | 20 | 40 | 8 | 45
Cn1ccc2ncnc(Oc3ccc(NC(=O)Nc4cccnc4)c(Cl)c3)c21 | 0 | 0 | 0 | 2 | 1 | 0 | 0 | 0 | 0 | 0
C[C@@H]1CCN(C(=O)CO)C[C@@H]1N(C)c1ncnc2[nH]ccc12 | 0 | 0 | 0 | 0 | 0 | 7 | 90.6 | 0 | 0 | 0
FC(F)(F)c1ccc(-c2cc(-c3c[nH]nc3-c3ccccn3)ccn2)cc1 [GW599550] | 14 | 38 | 13 | 7 | 0 | 0 | 20 | 21 | 0 | 0
Clc1ccc(-c2cc(-c3c[nH]nc3-c3ccccn3)ccn2)cc1 [GW681251] | 100 | 0 | 13 | 16 | 17 | 0 | 3 | 0 | 0 | 0
O=C(NCCCN1CCCC1=O)c1cnc(NCc2cc(Cl)ccc2Cl)nc1NC1CCNCC1 | 15 | 0 | 0 | 0 | 0 | 0 | 0 | 0 | 14 | 0
CS(=O)(=O)CCNCc1nc(-c2ccc3ncnc(Nc4ccc(OCc5cccc(F)c5)c(Cl)c4)c3c2)cs1.Cl [GW583340] | 0 | 37 | 0 | 12 | 0 | 94.7 | 0 | 16 | 0 | 0
CC(C)N1CCC(n2cnc(-c3ccc(F)cc3)c2-c2ccnc(N)n2)CC1 [SB-223132] | 0 | 0 | 0 | 0 | 14 | 21 | 0 | 2 | 0 | 0
CCc1nc(-c2cccc(C)c2)c(-c2ccnc(NC(=O)c3ccccc3)c2)s1 | 15 | 0 | 0 | 1 | 16 | 0 | 24 | 17 | 0 | 1
Nc1nc(-c2ccc3c(N)n[nH]c3c2)cc(N2CCCCC2)n1 [GSK2228768] | 0 | 10 | 0 | 3 | 0 | 0 | 0 | 5 | 0 | 10
CNc1nccc(-c2c(-c3ccc(F)cc3)ncn2C2CCN(C)CC2)n1 [SB-222903] | 0 | 0 | 0 | 0 | 23 | 0 | 0 | 0 | 0 | 0
COc1cc2ncnc(Nc3ccc(OCc4ccccc4Br)c(Cl)c3)c2cc1OC.Cl [GI261590] | 33 | 19 | 14 | 12 | 0 | 12 | 34 | 47 | 15 | 0
Nc1nc(-c2ccccn2)c(-c2ccnc3ccccc23)s1 [GW548057] | 45 | 0 | 0 | 9 | 2 | 0 | 24 | 29 | 0 | 0
